Measured values reported in PubChem BioAssay AID492998 (Southern Research Specialized Biocontainment Screening …, 2010).
In all, about 2,300 compounds went through this assay and about 550 (24%) were called active. Not all results are given here. Entries with a potency or affinity are not part of this list. Unmarked numbers belong to inactive results. No rule for the calls is given here.

Assay: Vero E6 cell cytotoxicity, dose response, cytotoxicity control for non-replicating M. tuberculosis project, secondary assay (AID 492998);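 also: 100% = vehicle-treated cells and 0% = background wells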
Conditions: series mostly up to 20 µM; viability: at the top concentration

Compound | viability [%]
O=C(OCn1nnc2ccccc2c1=O)c1ccc(N2CCOCC2)c([N+](=O)[O-])c1 | 90.7
CCOC(=O)C1=C(C)NC(=O)NC1c1ccc(-c2ccc(F)cc2)o1 (stereo not drawn) | 85.3
CCOC(=O)c1ccc(N=C2SC(C(=O)Nc3ccc(C(=O)O)cc3)CC(=O)N2Cc2cccs2)cc1 (stereo not drawn) | 94
O=c1oc2ccccc2nc1/C=C(\O)c1ccc(Br)cc1 | 107
O=C(CCSc1ccccc1)N1CCCC1 | 92.7
O=C(CCN1CCCCCC1)c1ccccc1 | 92.9
Cc1nnc(N/N=C/c2ccc(Br)cc2)n1N | 113
COCCSc1nnc(NC(=O)CCS(=O)(=O)Cc2ccccc2)s1 | 92.1
CCCCOc1ccc(CSCCN)cc1Cl | 105
CC(=O)c1ccc(NC(=O)C(Cc2ccccc2)n2cccc2)cc1 (stereo not drawn) | 97
Cc1ccccc1C(=O)NNc1ccc([N+](=O)[O-])cc1 | 103
Cc1ccc(NC(=O)ON=C2CCCC2)cc1 | 102
Cc1cc(C)n(-c2ccc(C(=O)Oc3ccc4c(c3)OCO4)cc2)n1 | 106
CCN(CC)CCSc1nnc2c3cc(C)ccc3n(Cc3ccccc3)c2n1 | 98.4
Cc1c(C(=O)NNC(=O)c2csc(N3CCOCC3)n2)oc2ccccc12 | 93.1
NC(=O)N/N=C/c1ccccc1OC(=O)c1cc2ccccc2oc1=O | 114
O=C(Nc1ccccc1)c1ccc(Br)o1 | 96.5
CCC(C)(C)NC(=O)c1ccc(Br)o1 | 110
CC(C)(C)OC(=O)N/N=C\c1ccc(OC(=O)c2ccco2)cc1 | 108
CC1(c2nnc(-c3ccccc3)o2)CC(c2ccc(Cl)cc2)=NO1 (stereo not drawn) | 102
Clc1ccc(OCCOCCN2CCc3ccccc3C2)c(Cl)c1 | 90.1
COc1ccccc1/C=C/C=N/NC(=O)c1ccncc1 | 104
Cc1cc(C)n(-c2ccc(C(=O)OCC(=O)Nc3cc(Cl)ccc3[N+](=O)[O-])cc2)n1 | 106
Cc1ccc(CN2CC(C(=O)OCc3ccccc3Cl)CC2=O)cc1 (stereo not drawn) | 98.3
Cc1ccc(C(=O)COC(=O)CCc2ccc(S(=O)(=O)N3CCCCC3)cc2)cc1 | 98.9

Compound | viability [%]
Cc1ccc(N2NC(=O)/C(=C/C=C/c3ccco3)C2=O)cc1C | 98.1
Cc1ccc(OCCCCn2ccnc2)c(Cl)c1 | 84.3
CC1(C)Oc2ccc(NC(=O)C3COc4ccccc4O3)cc2O1 (stereo not drawn) | 97.8
O=C(Oc1ccccc1Cl)c1ccc2c(=O)n3c(nc2c1)CCC3 | 95.4
CCOc1ncccc1C(=O)OCC(=O)N1CCc2ccccc21 | 98.4
C=CCOC(=O)c1ccc(-n2cnc(C)n2)nc1 | 102
O=C1CCC/C(=N/Nc2ccc(Cl)cc2)C1 | 96.4
CCc1nnc(N/N=C/c2c(F)cccc2Cl)n1N | 106
CCc1ccc(Cc2cnc(NC(=O)C3=NCCN3)s2)cc1 | 89.2
Cn1c(SCCOc2cccc(Cl)c2)nnc1-c1ccncc1 | 92.3
O=C(Oc1ccccc1)c1cccc(COC(=O)c2cnccn2)c1 | 92.2
O=S(=O)(c1ccc(Cl)c2ccccc12)N1CCCC1 | 90.6
c1ccc(-c2noc(CC3CCCCC3)n2)nc1 | 93.4
O=C(COc1ccc(Cl)cc1)Nc1ccc2[nH]ncc2c1 | 84.2
CC(C)c1ccc(OCC(=O)NCc2ccccc2)cc1 | 98.7
CCOC(=O)C(C)Oc1ccc(OCc2ccccc2)cc1 (stereo not drawn) | 85
Cc1cccc(NC(=O)c2ccc(OC3CSC3)cc2)c1 | 95.8
O=C(CCNc1ccc(Cl)cc1)c1cccs1 | 93.9
O=C(NNC(=O)c1cccs1)c1ccc(Br)o1 | 104
O=[N+]([O-])c1ccc(CN2CCN(c3ccccc3)CC2)o1 | 116
Cc1ccc(CC(=O)N2CCN(c3ccc([N+](=O)[O-])cc3)CC2)cc1 | 81.7
O=[N+]([O-])c1ccc(N2CCN(Cc3ccc([N+](=O)[O-])o3)CC2)cc1 | 87
O=C(N/N=C/c1ccc([N+](=O)[O-])o1)c1ccc(NS(=O)(=O)c2cccs2)cc1 | 86.5
O=C(c1cccs1)N1CCN(c2ccc(Cl)cc2)CC1 | 98.4
O=C1CCCC(O)=C1C=Nc1ccc2c(c1)oc1ccccc12 | 88.5

Compound | viability [%]
CCCCCCOc1ccc(C(=O)O)cc1C#N | 92.4
CCC(=O)c1ccc(OC(=O)c2ccc(Br)o2)cc1 | 94
Cc1cccc2nc(CSc3nc4cc([N+](=O)[O-])ccc4s3)cn12 | 97.2
Cc1nc2scc(-c3ccccc3)c2c(=O)o1 | 102
C=CCn1c(C)cc(C2=NNC(=NCc3ccccc3)SC2)c1C | 84.2
Cc1ccc2c(c1)c1c3n2CCN=C3CCC1 | 109
CCNC(=O)COC(=O)c1ccc(-c2nc3ccccc3s2)s1 | 109
Cc1ccc(/C=N/NC(=O)c2ccncc2)o1 | 100
O=C(N/N=C/c1cccc2nccnc12)c1ccncc1 | 104
Cc1ccsc1/C=N/NC(=O)c1ccncc1 | 106
O=C(N/N=C/c1ccc[nH]1)c1ccncc1 | 103
Clc1ccccc1CSc1nnc([C@@H]2CCCN2)o1 | 98.8
Cc1cccc(Cc2cnc(NC(=O)C3=NCCN3)s2)c1 | 85.1
C=C[C@]1(C)C=C2CCC3[C@](C)(CCC[C@@]3(C)C(=O)O)C2CC1 (stereo partly drawn) | 100
S=C1NC2(CCCC2)N=C1c1ccccc1 | 107
Cc1ccc(C)c(NC(=O)COC(=O)c2cc3ccccc3oc2=O)c1 | 112
CN1CCC(O)(c2ccccc2)C(C(=O)c2ccccc2)C1 (stereo not drawn) | 70.1
Cc1cccc(N2CCN(C(=O)Cn3sc4nc(C)cc(C)c4c3=O)CC2C)c1 (stereo not drawn) | 82.3
CCCOC(=O)NC1CCS(=O)(=O)C1 (stereo not drawn) | 93.6
Cc1csc(NC(=O)c2cc([N+](=O)[O-])cc([N+](=O)[O-])c2)n1 | 90.4
CC(C)(C)c1csc(NC(=O)c2ccccc2O)n1 | 76.7
O=C(Nc1nnc(COc2ccc(Cl)cc2)s1)c1ccco1 | 102
O=C(Nc1ncccn1)c1ccc([N+](=O)[O-])o1 | 91.3
O=C(CN1CCN(c2ccc([N+](=O)[O-])cc2)CC1)Nc1ccccn1 | 93.9
O=C(Nc1nccs1)c1ccc(COc2ccc(Cl)cc2)o1 | 99.7

Compound | viability [%]
Fc1cccc2sc(N3CCCC3)nc12 | 102
O=C(CCC1CCCC1)NCc1ccccn1 | 95.9
CCN(CC)S(=O)(=O)c1ccc(C(=O)OCn2nnc3ccccc3c2=O)cc1 | 102
Nc1ccc(Br)c2cccnc12 | 78.7
CCN(CC)c1ccc(-c2sc(Nc3ccccc3)n[n+]2-c2ccc(F)cc2)cc1 | 94.7
Cc1cc(C(=O)N/N=C/c2cccc(Cl)c2Cl)no1 | 98.8
CSc1ccc(NC(=O)Nc2cccn(Cc3ccccc3)c2=O)cc1 | 70
CCN(CC)c1ccc(NC2CC(=O)N(CCc3ccc(OC)cc3)C2=O)cc1 (stereo not drawn) | 87
CN1C(c2ccccc2)CC(=NO)CC1c1ccccc1 (stereo not drawn) | 101
COc1ccc(-c2nnc(NC(=O)C3=COCCO3)o2)cc1 | 98.6
COc1ccc(-c2nnc(SCC(C)C)o2)cc1 | 97.1
O=C(COc1ccccc1)Nc1nnc(-c2ccc3c(c2)CCCC3)o1 | 108
O=C(CNC(=O)c1ccc(Br)cc1)c1ccc(Br)cc1 | 102
COC(=O)COc1ccc(-c2ccc(F)cc2)cc1C=O | 109
CC(=O)Nc1ccc(OC(=O)c2ccc(Br)c([N+](=O)[O-])c2)cc1 | 91.4
CC(C)C1O/C(=N/C(=O)Nc2ccc(Cl)c(Cl)c2)NC1=O (stereo not drawn) | 99.6
COc1n[nH]c(C(=O)Nc2cc(F)ccc2C)c1[N+](=O)[O-] | 86.7
CC(C)(C)NC(=O)COC(=O)c1snc(C(=O)NC2CCCCC2)c1N | 89.4
COc1ccc(NC(=O)COc2ccc3c(c2)CCC3)cc1 | 92.8
O=C(OCC(=O)c1c[nH]c2ccccc12)c1ccc([N+](=O)[O-])s1 | 97.2
O=C(CN1CCOCC1)N/N=C/c1ccc(-c2ccc(Br)cc2)o1 | 87
O=C(CCSc1nnc(-c2ccncc2)o1)Nc1cccc(Cl)c1 | 106
CCc1ccc(OCCCC(=O)Nc2nccs2)cc1 | 102
COc1ccc(C(=O)C2CCCN(C(=O)c3ccc(CSC)o3)C2)cc1F (stereo not drawn) | 94.1
CSc1ccc(C(=O)C2CCCN(Cc3cc4ccccc4[nH]3)C2)cc1 (stereo not drawn) | 102

Compound | viability [%]
O=C(CCS(=O)(=O)c1ccc(Cl)cc1)Oc1ccc2c(c1)OCO2 | 111
CC1=NN(C(=O)COc2ccccc2)C(O)(c2ccccc2)C1 (stereo not drawn) | 108
CC(Cc1cccs1)NC(=O)c1cccc(Cl)c1 (stereo not drawn) | 96.6
CCc1ccc(NC(=O)C(=O)NNC(=O)c2cccc(OC)c2)cc1 | 96.3
Cc1ccc(C(=O)Oc2cccc(-n3cnnn3)c2)cc1 | 87.5
CCOC(=O)c1csc(-c2snnc2C)n1 | 99
O=C(NNC1=C(C(=O)C(F)(F)F)CCC1)c1ccccc1Cl | 80.3
N#CC1=C(N)Oc2n[nH]c(-c3cccnc3)c2C1c1ccc([N+](=O)[O-])o1 (stereo not drawn) | 99.4
Cc1ccc(-c2nc3ccccn3c2Nc2ccccc2)o1 | 97.9
Cc1c(-c2ccc(Br)cc2)nc2ccccn12 | 102
Cc1ccc(-c2nnc(NC3CCCC3)s2)cc1 | 98.6
CCOC(=O)c1c(C)nc2cc(C)ccn12 | 103
FC(F)(F)c1ccc(-c2nnc(-c3cccnc3)o2)cc1 | 111
CCOC(=O)c1ccc(N=CC2=C(O)CC(C)(C)CC2=O)cc1 | 118
O=C(c1nnc(-c2ccc(Cl)cc2)o1)C1CCCC1 | 88.8
COc1ccc(CNC(=O)COC(=O)C2CC3C=CC2C3)cc1 (stereo not drawn) | 105
CSc1ccc(COC(=O)CCS(=O)(=O)c2ccc(C)cc2)cc1 | 110
Cc1cc(OCCCn2ccnc2)ccc1C(C)C | 89.4
C=C1Cn2c(nnc2-c2ccc(Cl)cc2)S1 | 106
Cc1cccc(OC(=O)c2ccc3nccnc3c2)c1 | 95.6
CCOC(=O)CN(C#N)c1nc(N(C)C)nc(N(C)C)n1 | 95
Cc1cc(OCCCCn2ccnc2)cc(C)c1Cl | 81.2
O=C(COC(=O)c1ccccc1Br)Nc1ccccc1F | 99.3
